Assay results reported in PubChem BioAssay (NCI).
This is part of a sample that, as a whole, favours compounds with a hit. Of some 83,000 tested, about 20% had one in any assay.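 For each line, cells grew in 96-well plates with the test compound present at a single concentration for 48 hours.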 Calls of active or inactive are those of the source. Rule for the calls: active = growth percent below 10; inactive = the rest.

Tests used:
Test in all cases: NCI-60 one-dose screen, 48 h (100 = growth as untreated, 0 = no growth, -100 = all killed)
Conditions in all cases: 10 µM unless noted
[1] = system: HCT-15 colon
[2] = system: HT29 colon
[3] = system: SNB-75 CNS
[4] = system: SNB-19 CNS
[5] = system: U251 CNS
[6] = system: PC-3 prostate
[7] = system: UACC-62 melanoma
[8] = system: LOX IMVI melanoma
[9] = system: SK-MEL-28 melanoma
[10] = system: SK-MEL-2 melanoma
[11] = system: EKVX NSCLC
[12] = system: SN12C renal
[13] = system: UO-31 renal
[14] = system: TK-10 renal
[15] = system: ACHN renal
[16] = system: CAKI-1 renal
[17] = system: A498 renal
[18] = system: CCRF-CEM leukemia
[19] = system: MOLT-4 leukemia
[20] = system: SK-MEL-5 melanoma

Measured: growth

COC(=O)[C@H]1[C@H]2C[C@@H]3c4[nH]c5cc(OC)ccc5c4CCN3C[C@H]2C[C@@H](OC(=O)/C=C/c2cc(OC)c(OC)c(OC)c2)[C@@H]1OC
active: [2] -66.1% | [18] 5.36% | [19] 8.49%
inactive: [1] 39.9% | [3] 47.2% | [4] 49.9% | [5] 17.4% | [6] 44.6% | [7] 87.4% | [8] 26.8% | [9] 109% | [10] 66.2% | [11] 90.4% | [12] 63.3% | [13] 69.2% | [14] 46.4% | [15] 68.5% | [16] 30.9% | [17] 81.7%

O=C(COc1cccc(/C=C2\Oc3ccc4ccccc4c3C2=O)c1)c1ccc(Cl)cc1
active: [13] -7.73%
inactive: [1] 72.4% | [2] 103% | [3] 90.5% | [4] 92% | [5] 61.5% | [6] 77.5% | [20] 89.3% | [7] 82.8% | [10] 57.5% | [11] 92.8% | [12] 91.2% | [14] 115% | [15] 96.8% | [16] 83% | [17] 132% | [18] 25.3% | [19] 74%

O=C1C=CC(=O)N1c1ccccn1
inactive: [1] 97.7% | [2] 115% | [3] 89.3% | [4] 96.6% | [5] 110% | [6] 99.4% | [7] 95% | [8] 93.6% | [9] 115% | [10] 109% | [11] 118% | [12] 96.2% | [13] 97.1% | [14] 113% | [15] 97.4% | [16] 104% | [17] 95.8% | [18] 105% | [19] 66.6%

C=C(CN1CCc2c([nH]c3ccccc23)C1)c1ccc(C(=O)Nc2ccon2)cc1
inactive: [1] 104% | [2] 99.2% | [3] 96.6% | [4] 74.4% | [5] 92% | [6] 73.8% | [7] 80% | [8] 83.8% | [9] 97.8% | [10] 75.8% | [11] 80.3% | [12] 93.8% | [13] 30.7% | [14] 131% | [15] 99% | [16] 83.9% | [17] 116% | [18] 81.2% | [19] 77.1%

Oc1c(Cl)cc(Cl)c(Cl)c1Cc1c(O)c(Cl)cc(Cl)c1Cl
inactive: [1] 11.5% | [2] 13.1% | [3] 46.9% | [4] 23% | [5] 15% | [8] 26.2% | [9] 22.4% | [15] 18.4% | [19] 11.1%
active: [6] -6.08% | [7] 2.95% | [10] -39.1% | [11] -4.03% | [12] 5.01% | [13] -2.22% | [16] -18.3% | [17] -17.3%

Cc1c2oc3c(C)ccc(C(=O)OC(C)C4NC(=O)C(C(C)C)N(C)C(=O)CN(C)C(=O)C5CCCN5C(=O)C(C(C)C)NC4=O)c3nc-2c(C(=O)OC(C)C2NC(=O)C(C(C)C)N(C)C(=O)CN(C)C(=O)C3CCCN3C(=O)C(C(C)C)NC2=O)c(N)c1=O (centres undefined)
inactive: [5] 14.8% | [6] 10.4% | [18] 18.4%
active: [1] 7.36% | [2] -29.2% | [3] -73.8% | [4] 3.31% | [7] -71% | [8] 4.35% | [9] -20.8% | [10] -64.8% | [11] 5.92% | [12] 7.77% | [13] -8.49% | [14] -7.83% | [15] 1.27% | [16] 3.24% | [17] -75.4%

Cc1ccc(-c2csc(N)n2)cc1
inactive: [1] 99.9% | [2] 93.6% | [3] 93.2% | [4] 98.1% | [5] 92.9% | [6] 91.2% | [7] 99% | [8] 101% | [9] 110% | [10] 107% | [11] 104% | [12] 96% | [13] 88.6% | [14] 97.2% | [15] 97.7% | [16] 99.2% | [18] 92% | [19] 90.3%

COc1ccc2cc(-c3nc4ccccc4[nH]3)c(=O)oc2c1
inactive: [1] 94.2% | [2] 114% | [3] 126% | [4] 98.3% | [5] 93.5% | [6] 87.5% | [7] 83.6% | [8] 80.4% | [9] 103% | [10] 22.1% | [11] 77.3% | [12] 92.3% | [13] 94.2% | [14] 119% | [15] 86.2% | [16] 82.2% | [17] 95.6% | [18] 95.3% | [19] 97.7%

COC(=O)CC1=C(c2ccc([N+](=O)[O-])cc2)CCC1=O
inactive: [1] 89.6% | [2] 107% | [3] 82% | [4] 109% | [5] 103% | [6] 91.9% | [7] 100% | [8] 94.6% | [9] 109% | [10] 103% | [11] 94.5% | [12] 103% | [13] 80.5% | [14] 107% | [15] 102% | [16] 99.8% | [17] 69.5% | [18] 95.3% | [19] 104%

Oc1c(Cl)cc(Oc2cc(Cl)c(O)c(CN3CCOCC3)c2)cc1CN1CCOCC1
inactive: [1] 82.1% | [2] 105% | [3] 88.1% | [4] 86.2% | [5] 96.9% | [6] 81% | [7] 66.8% | [8] 83.3% | [9] 126% | [10] 88.2% | [11] 90.5% | [12] 95.4% | [13] 71.1% | [14] 95.1% | [15] 84.9% | [16] 78% | [17] 84.7% | [18] 107% | [19] 80.4%

Nc1nc(SCc2cccnc2)c2ncn(C3OC(CO)C(O)C3O)c2n1 (centres undefined)
inactive: [1] 102% | [2] 106% | [3] 101% | [4] 98.7% | [5] 98.3% | [6] 89.4% | [7] 84.8% | [8] 102% | [9] 111% | [10] 109% | [11] 101% | [12] 89.2% | [14] 99.5% | [15] 92.2% | [16] 98.6% | [19] 111%

COc1cc(C(=O)/C=C/c2cccc(Nc3ccnc4cc(Cl)ccc34)c2)cc(OC)c1OC
inactive: [3] 16.4% | [4] 20.3% | [7] 22.5% | [11] 16.8% | [17] 78.6%
active: [1] -32.1% | [2] -90% | [5] -90.9% | [6] -12.7% | [8] -85.8% | [9] -39.2% | [12] -1.72% | [13] -87.9% | [14] -39.5% | [15] -68.7% | [18] 2.7%

COc1ccc(C2=NN(C=O)C(c3cccc(Nc4ccnc5cc(Cl)ccc45)c3)C2)cc1 (centres undefined)
inactive: [1] 16.6% | [4] 40% | [5] 19.6% | [6] 22.8% | [7] 32.3% | [11] 36.1% | [12] 36.1% | [13] 31.2% | [14] 37.1% | [15] 35.9% | [17] 27.4% | [18] 17.1%
active: [2] 4.88% | [3] 8.36% | [20] -21.5% | [19] 9.88%

C/C(=C\CCc1ccoc1)CC/C=C(\C)CCCNc1ccc(F)cc1
inactive: [1] 93.3% | [2] 78.8% | [3] 94.3% | [4] 97.7% | [5] 94.2% | [6] 94.9% | [20] 99.9% | [7] 83.8% | [10] 106% | [12] 76.2% | [13] 54.6% | [14] 113% | [15] 97.9% | [16] 88.7% | [17] 79.7% | [18] 58.7% | [19] 59.6%

NC(=O)c1cc(Cl)ccc1NC(=O)c1ccccc1-c1ccccc1
inactive: [1] 27.9% | [4] 31.9% | [5] 21.4% | [6] 23.5% | [7] 18.6% | [8] 28.9% | [9] 41.5% | [12] 51.9% | [14] 41.6% | [15] 34.9% | [16] 26.4% | [17] 27.5%
active: [2] 9.11% | [3] -5.88% | [10] -12.2% | [18] 7.4%

Cc1[nH]cnc1/C=C1\SC(N2CCCCC2)=NC1=O
inactive: [1] 107% | [2] 108% | [3] 111% | [4] 102% | [5] 108% | [6] 106% | [7] 100% | [8] 97.7% | [9] 119% | [10] 98% | [11] 108% | [12] 98.4% | [13] 83% | [14] 109% | [15] 106% | [16] 112% | [17] 83.4% | [18] 99.3% | [19] 100%

NS(=O)(=O)c1ccc(-n2ncc3c(NC4CCCCC4)ncnc32)cc1
active: [13] 0.88%
inactive: [1] 86.4% | [2] 81.9% | [3] 113% | [4] 94.1% | [5] 96.3% | [6] 92.9% | [7] 97.2% | [8] 80.8% | [9] 98% | [10] 103% | [11] 102% | [12] 97.5% | [14] 107% | [15] 92.3% | [16] 39.6% | [17] 106% | [18] 82.3% | [19] 72.6%
